This passage reports growth results from PubChem BioAssay (NCI).

Among the test systems are SR leukemia; RPMI-8226 leukemia; OVCAR-8 ovarian; OVCAR-5 ovarian; OVCAR-4 ovarian; SK-OV-3 ovarian; IGROV1 ovarian; OVCAR-3 ovarian; HS 578T breast; NCI/ADR-RES ovarian.
Assay in all cases: NCI-60 one-dose screen, 48 h (100 = growth as untreated, 0 = no growth, -100 = all killed)
Common to all, as to conditions: 10 µM unless noted

Compounds without any hit were thinned out: in the full panel of roughly 83,000, 20% have a hit.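 Cells were grown in 96-well plates and exposed to the test compound at a single concentration for 48 hours; results are reported as percent growth, with values below 10 considered active.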 A number with no mark means an inactive call. Activity calls are given as the source filed them.

Regarding `COc1cccc(C(Cc2ccccc2)Nc2ccccc2)c1OC` (stereo not given), the growth is 102% in the experiment with SR leukemia; 89.7% in the experiment on RPMI-8226 leukemia; 99% in the experiment on OVCAR-8 ovarian; 103% in the experiment on OVCAR-5 ovarian; 98.1% with OVCAR-4 ovarian; 91.3% in the experiment with SK-OV-3 ovarian. The growth was 86.8% with IGROV1 ovarian, 98.4% with OVCAR-3 ovarian, 106% with HS 578T breast and 98.2% in the experiment with NCI/ADR-RES ovarian.

As to `COc1c(Cl)cc(Cl)c2ccc(C=C3C(=O)NC(=S)NC3=O)nc12`, the growth in the experiment on SR leukemia was 99%; with RPMI-8226 leukemia it was 105%; in the experiment on OVCAR-8 ovarian it was 109%; in the experiment on OVCAR-5 ovarian, 109%; in the experiment with OVCAR-4 ovarian, 109%; in the experiment on SK-OV-3 ovarian, 106%. Besides, the growth was 108% with IGROV1 ovarian, 103% with OVCAR-3 ovarian, 102% with HS 578T breast and 100% with NCI/ADR-RES ovarian.

For `COc1ccc2c(c1)OC13Oc4cc(OC)ccc4C=C1CCCC3=C2`, the growth is 4.94% (active) in the experiment with SR leukemia; -20.6% (active) with RPMI-8226 leukemia; 47.7% with OVCAR-8 ovarian; 47.2% in the experiment with OVCAR-5 ovarian; 55.2% with OVCAR-4 ovarian; 60.1% with SK-OV-3 ovarian. Also, the growth is 41.4% in the experiment on IGROV1 ovarian, 5.62% (active) in the experiment with OVCAR-3 ovarian, 45% with HS 578T breast and 21.6% with NCI/ADR-RES ovarian.

Turning to `O=C1OC(=O)C2C1CC=CC2c1ccccc1` (stereo not given), the growth is 55% with SR leukemia; 93.8% in the experiment on RPMI-8226 leukemia; 95.3% in the experiment on OVCAR-8 ovarian; 85.6% with OVCAR-5 ovarian; 83.4% in the experiment with OVCAR-4 ovarian; 81.8% with SK-OV-3 ovarian. The growth with IGROV1 ovarian is 84.6%; in the experiment with OVCAR-3 ovarian, 104%; in the experiment with HS 578T breast, 76.7%; in the experiment on NCI/ADR-RES ovarian, 91.1%.

For `CN(C)CCCn1c2c(c3ccc(-c4ccn[nH]4)cc3c1=O)C(=O)c1ccccc1-2`, the growth is -1.12% (active) in the experiment with SR leukemia; -0.979% (active) in the experiment with RPMI-8226 leukemia; 23.7% in the experiment on OVCAR-8 ovarian; 59.2% with OVCAR-5 ovarian; 77.9% in the experiment on OVCAR-4 ovarian; 23.5% with SK-OV-3 ovarian. The growth in the experiment on IGROV1 ovarian is 41.2%; with OVCAR-3 ovarian, 66.9%; with HS 578T breast it was 68.6%; with NCI/ADR-RES ovarian, 50.3%.

For `COc1cc2ncnc(Nc3ccc(C(=O)/C=C/c4ccc(C(F)(F)F)cc4F)cc3)c2cc1OC`, the growth is 63.4% with SR leukemia; 12.8% in the experiment with RPMI-8226 leukemia; 101% in the experiment with OVCAR-8 ovarian; 103% with OVCAR-5 ovarian; 105% with OVCAR-4 ovarian; 123% in the experiment on SK-OV-3 ovarian. Moreover, the growth was 94.2% in the experiment with IGROV1 ovarian, 101% with OVCAR-3 ovarian, 66.8% in the experiment on HS 578T breast and 102% with NCI/ADR-RES ovarian.

For the compound `CC(C)Cc1ccc(C(C)C(=O)NCc2c[nH]c3ccc(Cl)cc23)cc1` (stereo not given), the growth with SR leukemia was 80.5%; in the experiment on RPMI-8226 leukemia, 78.5%; with OVCAR-8 ovarian, 93.4%; with OVCAR-5 ovarian, 98.9%; in the experiment on OVCAR-4 ovarian, 88%; in the experiment with SK-OV-3 ovarian, 98.9%. For the same compound, the growth is 86.9% with IGROV1 ovarian, 95.5% in the experiment on OVCAR-3 ovarian, 82.8% in the experiment with HS 578T breast and 92.5% in the experiment with NCI/ADR-RES ovarian.

Consider `COc1ccc(-c2nc(SCC(C)C)nc(N/N=C(/C)c3ccc(OC)c(OC)c3)c2C#N)cc1`, for which the growth in the experiment with SR leukemia is 70.9%; in the experiment on RPMI-8226 leukemia, 71.3%; in the experiment with OVCAR-8 ovarian it was 93.4%; with OVCAR-5 ovarian, 81.7%; with OVCAR-4 ovarian it was 86.3%; with SK-OV-3 ovarian it was 93.3%. In addition, the growth in the experiment with IGROV1 ovarian was 78.8%; in the experiment with OVCAR-3 ovarian, 79.7%; in the experiment on HS 578T breast, 76%; with NCI/ADR-RES ovarian, 90.2%.

For the compound `CCCCCCCCCCCC(=O)C(CCCCCCCCCC)C(=O)Nc1ccccc1` (stereo not given), the growth is 99.7% in the experiment on SR leukemia; 99.2% in the experiment with RPMI-8226 leukemia; 103% with OVCAR-8 ovarian; 101% in the experiment on OVCAR-5 ovarian; 102% in the experiment on OVCAR-4 ovarian; 108% in the experiment with SK-OV-3 ovarian. Besides, the growth was 89.2% with IGROV1 ovarian, 112% in the experiment on OVCAR-3 ovarian, 96.8% with HS 578T breast and 102% in the experiment on NCI/ADR-RES ovarian.

For `COc1ccc(-c2nc(N/N=C/c3ccco3)nc(N3CCOCC3)c2C#N)cc1`, the growth is 60.2% in the experiment with SR leukemia; 64% in the experiment with RPMI-8226 leukemia; 88.6% with OVCAR-8 ovarian; 89.6% in the experiment on OVCAR-5 ovarian; 78% in the experiment on OVCAR-4 ovarian; 64.6% with SK-OV-3 ovarian. Besides, the growth in the experiment with IGROV1 ovarian is 37.3%; in the experiment with OVCAR-3 ovarian, 70.2%; in the experiment on HS 578T breast, 80.6%; with NCI/ADR-RES ovarian it was 86.4%.

Turning to `O=C(NNc1nc(Cl)nc(N2CCN(C(c3ccccc3)c3ccccc3)CC2)n1)c1ccccc1`, the growth is -37.4% (active) in the experiment on SR leukemia; 57.8% in the experiment on RPMI-8226 leukemia; 3.15% (active) in the experiment on OVCAR-8 ovarian; 88.7% in the experiment with OVCAR-5 ovarian; -16.1% (active) in the experiment with OVCAR-4 ovarian; 128% in the experiment with SK-OV-3 ovarian. Further, the growth was -92.6% (active) in the experiment on IGROV1 ovarian, -90.5% (active) in the experiment on OVCAR-3 ovarian, 36.3% in the experiment with HS 578T breast and 20.7% in the experiment on NCI/ADR-RES ovarian.

Take `O=C1NC(=S)NC(=O)C1=Cc1cccc(C=C2C(=O)NC(=S)NC2=O)c1`: the growth in the experiment with SR leukemia was 96.9%; with RPMI-8226 leukemia, 101%; in the experiment on OVCAR-8 ovarian it was 104%; with OVCAR-5 ovarian it was 110%; in the experiment on OVCAR-4 ovarian, 105%; in the experiment with SK-OV-3 ovarian, 110%. For the same compound, the growth in the experiment on IGROV1 ovarian is 107%; in the experiment with OVCAR-3 ovarian, 108%; in the experiment on HS 578T breast, 103%; in the experiment with NCI/ADR-RES ovarian, 102%.

Turning to `N#Cc1cc(-c2nc3ccccc3s2)c(=O)n(NS(=O)(=O)c2ccc(Cl)cc2)c1N`, the growth with SR leukemia is 110%; with RPMI-8226 leukemia, 100%; in the experiment on OVCAR-8 ovarian it was 110%; in the experiment on OVCAR-5 ovarian, 102%; in the experiment with OVCAR-4 ovarian it was 103%; in the experiment with SK-OV-3 ovarian, 83.7%. For the same compound, the growth with IGROV1 ovarian was 95.5%; with OVCAR-3 ovarian it was 107%; with HS 578T breast, 99.7%; in the experiment with NCI/ADR-RES ovarian, 104%.
